In PubChem BioAssay:
Active and inactive are the calls of the source.

What was measured:
[1] = E. coli DRC41 culture turbidity changes, primary screen, E. coli filamentation inducer project, strain DRC41, OD650, 48 h (AID 1152);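 note: E. coli MC1000 strain DRC41 lacking acrAB efflux pump and sulA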; settings: E. coli DRC41 (acrAB sulA), higher = more signal, called active from +8 up or from −8 down
[2] = small-molecule binders of probe aLefty1, primary screen, biochemical, small-molecule microarray, 635/667 nm fluorescence (AID 1153); settings: higher = more signal;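 note: score merges spot fluorescence with signal-to-noise ratio from the scanned slide images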
[3] = PSAC antagonists in infected red cells, primary screen, cell-based, P. falciparum Indochina, OD700, 1 h (AID 1154); settings: P. falciparum Indochina infected RBC osmotic lysis, higher = more signal, called active from +8 up or from −8 down
[4] = PSAC antagonists in infected red cells, primary screen, cell-based, P. falciparum Indochina, OD700, 2 h (AID 1155);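 note: lysis reports solute entry through the parasite surface anion channel PSAC; channel blockers reduce lysis of infected cells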; settings: P. falciparum Indochina infected erythrocytes, osmotic lysis OD700; higher = more signal, called active from +8 up or from −8 down
[5] = osmotic lysis modulators in infected erythrocytes, primary screen, PSAC antagonist project, cell-based, P. falciparum Indochina, OD700, 3 h (AID 1156); settings: higher = more signal, called active from +8 up or from −8 down
[6] = PSAC antagonists in infected red cells, primary screen, cell-based, P. falciparum Indochina, OD700, 18 h (AID 1157); settings: P. falciparum Indochina infected erythrocytes, osmotic lysis OD700, 18 h; higher = more signal, called active from +8 up or from −8 down
[7] = modulators of S6 phosphorylation in cells, primary screen, cell-based, A549, cytoblot, luminescence, serum-stimulated (AID 1158); settings: A549 phospho-S6 cytoblot, 5 h, higher = more signal;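 note: serum-stimulated A549 lung adenocarcinoma cells; signal is phosphorylated S6 detected by cytoblot immunostaining with HRP secondary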
[8] = target: NADPH oxidase 2 (Homo sapiens) (UniProt P04839); test: NOX2-dependent H2O2 signal modulators, primary screen, NOX inhibitor project, cell-based, HEK293-NOX2, PMA-stimulated, Amplex Red fluorescence (AID 1159); settings: 45 min, higher = more signal, called active from +8 up or from −8 down; note: test concentration not given here
[9] = target: NADPH oxidase 4 (Homo sapiens) (UniProt Q9NPH5); test: NOX4-dependent H2O2 signal modulators, primary screen, NOX inhibitor project, cell-based, HEK293-NOX4, tetracycline-induced, Amplex Red fluorescence (AID 1160); settings: 45 min, higher = more signal, called active from +8 up or from −8 down
[10] = target: NADPH oxidase 5 (Homo sapiens) (UniProt Q96PH1); test: NOX5-dependent H2O2 signal modulators, primary screen, NOX inhibitor project, cell-based, HEK293-NOX5, Amplex Red fluorescence (AID 1161); settings: HEK293-NOX5, ionomycin, 45 min, higher = more signal
NADPH oxidase 5 (Homo sapiens), sequence (Q96PH1 whole entry, looked up): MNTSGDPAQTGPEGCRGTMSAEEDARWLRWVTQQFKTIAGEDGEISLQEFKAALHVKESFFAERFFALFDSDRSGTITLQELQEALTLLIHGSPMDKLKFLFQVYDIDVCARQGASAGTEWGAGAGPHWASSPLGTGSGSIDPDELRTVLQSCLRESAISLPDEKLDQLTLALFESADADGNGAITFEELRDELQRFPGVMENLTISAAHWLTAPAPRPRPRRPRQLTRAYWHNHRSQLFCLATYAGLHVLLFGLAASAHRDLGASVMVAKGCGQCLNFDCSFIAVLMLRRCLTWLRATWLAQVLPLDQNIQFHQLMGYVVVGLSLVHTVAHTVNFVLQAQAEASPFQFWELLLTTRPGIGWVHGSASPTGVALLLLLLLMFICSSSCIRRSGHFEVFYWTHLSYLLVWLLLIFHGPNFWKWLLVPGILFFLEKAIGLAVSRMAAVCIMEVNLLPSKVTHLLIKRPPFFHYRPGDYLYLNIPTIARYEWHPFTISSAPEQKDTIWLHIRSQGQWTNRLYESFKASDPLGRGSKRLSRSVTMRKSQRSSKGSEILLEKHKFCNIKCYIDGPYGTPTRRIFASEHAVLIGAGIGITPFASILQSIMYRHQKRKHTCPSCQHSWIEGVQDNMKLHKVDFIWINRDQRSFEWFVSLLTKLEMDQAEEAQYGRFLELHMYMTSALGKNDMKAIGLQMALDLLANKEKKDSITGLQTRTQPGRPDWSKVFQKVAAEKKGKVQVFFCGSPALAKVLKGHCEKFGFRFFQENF

NADPH oxidase 4 (Homo sapiens), sequence (Q9NPH5 whole entry, looked up): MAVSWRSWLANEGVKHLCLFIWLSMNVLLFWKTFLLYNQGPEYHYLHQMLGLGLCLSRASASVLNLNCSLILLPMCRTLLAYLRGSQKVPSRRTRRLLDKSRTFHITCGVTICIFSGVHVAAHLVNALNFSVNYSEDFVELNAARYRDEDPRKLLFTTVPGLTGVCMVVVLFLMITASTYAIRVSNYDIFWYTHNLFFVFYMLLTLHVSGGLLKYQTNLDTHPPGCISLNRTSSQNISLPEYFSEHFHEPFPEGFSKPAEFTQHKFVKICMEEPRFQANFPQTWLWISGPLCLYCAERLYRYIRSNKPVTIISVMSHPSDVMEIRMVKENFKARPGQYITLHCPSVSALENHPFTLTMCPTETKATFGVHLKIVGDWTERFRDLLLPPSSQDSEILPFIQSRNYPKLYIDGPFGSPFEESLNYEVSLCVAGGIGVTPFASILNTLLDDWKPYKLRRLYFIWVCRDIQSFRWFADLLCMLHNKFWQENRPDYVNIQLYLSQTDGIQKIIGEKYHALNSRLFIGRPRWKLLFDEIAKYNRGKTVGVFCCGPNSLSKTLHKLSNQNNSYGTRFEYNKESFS
NADPH oxidase 2 (Homo sapiens), sequence (P04839 whole entry, looked up): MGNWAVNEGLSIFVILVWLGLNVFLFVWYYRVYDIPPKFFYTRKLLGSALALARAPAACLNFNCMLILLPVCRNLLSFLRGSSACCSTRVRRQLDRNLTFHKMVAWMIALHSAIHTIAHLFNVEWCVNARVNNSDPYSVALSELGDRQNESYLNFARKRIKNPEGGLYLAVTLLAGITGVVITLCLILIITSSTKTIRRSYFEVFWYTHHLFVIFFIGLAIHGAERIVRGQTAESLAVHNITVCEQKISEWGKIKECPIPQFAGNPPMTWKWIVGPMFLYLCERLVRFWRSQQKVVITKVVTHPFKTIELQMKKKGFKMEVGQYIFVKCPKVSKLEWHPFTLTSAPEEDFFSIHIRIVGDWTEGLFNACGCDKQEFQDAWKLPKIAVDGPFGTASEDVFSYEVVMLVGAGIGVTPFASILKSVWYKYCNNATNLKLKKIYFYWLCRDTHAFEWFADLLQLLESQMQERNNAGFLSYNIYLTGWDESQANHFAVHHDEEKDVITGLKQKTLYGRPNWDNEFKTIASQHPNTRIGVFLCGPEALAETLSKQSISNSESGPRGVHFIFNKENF

SMILES	z-score [1]	composite z-score [2]	z-score [3]	z-score [4]	z-score [5]	z-score [6]	z-score [7]	z-score [8]	z-score [9]	z-score [10]
[N-]=[N+]=NCc1ccccc1[C@H]1OC(c2ccc(OCCCO)cc2)=N[C@@]1(Cc1ccccc1N=[N+]=[N-])C(=O)N1CCCCC1	0.369 (inactive)	0.72	27.7 (active)	21.4 (active)	2.7 (inactive)	4.56 (inactive)	-0.0152	-2.52 (inactive)	0.328 (inactive)	-0.575
O=C1c2ccccc2[C@](Cc2ccccc2I)(C(=O)NCC(F)(F)F)[C@H](c2ccc(CO)cc2)N1Cc1ccccc1	0.131 (inactive)	-0.229	2.39 (inactive)	0.111 (inactive)	0.369 (inactive)	0.278 (inactive)	-0.261	0.738 (inactive)	-0.16 (inactive)	1.14
CCCC[C@@H](O)C1=C(COc2ccccc2)Cn2c(=O)n(-c3ccccc3)c(=O)n2[C@H]1CO	2.85 (inactive)	-0.275	2.58 (inactive)	-0.478 (inactive)	-0.34 (inactive)	-2.27 (inactive)	0.814	-0.809 (inactive)	0.33 (inactive)	-0.235
Cc1ccc(S[C@]2(C(=O)O)CC(=O)N(Cc3ccccc3C(F)(F)F)[C@@H]2c2ccc(CO)cc2)cc1	0.281 (inactive)	-0.109	4.63 (inactive)	0.388 (inactive)	0.0934 (inactive)	0.231 (inactive)	-0.854	0.375 (inactive)	0.152 (inactive)	0.476
COC(=O)[C@@]1(Cc2ccccc2)[C@H]2c3cc(C(=O)N(C)C)n(Cc4ccccn4)c3C[C@H]2CN1C(=O)c1ccccc1	-1.59 (inactive)	0.378	1.32 (inactive)	0.458 (inactive)	0.365 (inactive)	0.544 (inactive)	-0.733	0.048 (inactive)	-1.87 (inactive)	-2.08
COCCCNC(=O)[C@@H]1c2ccccc2C(=O)N(Cc2cc(F)cc(C(F)(F)F)c2)[C@H]1c1ccc(CO)cc1	-0.0134 (inactive)	-0.25	1.49 (inactive)	0.35 (inactive)	0.62 (inactive)	0.0592 (inactive)	-0.731	0.193 (inactive)	0.401 (inactive)	0.774
CC(=O)NCCCC[C@@H]1NC(=O)[C@H]2C[C@@H](C(=O)NCCCCCN)[C@@H](c3cccc(OCCO)c3)N2C1=O	2.39 (inactive)	0.262	1.15 (inactive)	-1.08 (inactive)	1.9 (inactive)	-1.98 (inactive)	1.36	0.0821 (inactive)	0.793 (inactive)	0.875
C[N+](C)(C)CCCC[C@@H]1NC(=O)[C@H]2C[C@@H](C(=O)NCCCCCCN)[C@@H](c3cccc(OCCO)c3)N2C1=O	-0.0261 (inactive)	1.29	1.19 (inactive)	0.156 (inactive)	3.3 (inactive)	0.0792 (inactive)	-0.161	1.12 (inactive)	0.64 (inactive)	1.58
CCCCCCCCCCC(O)C1C=CC2C(=O)NC(=O)C2N1Nc1ccccn1 (stereo not given)	-8.86 (active)	0.0312	19.9 (active)	6.41 (inactive)	-0.0795 (inactive)	2.71 (inactive)	-1.18	-2.33 (inactive)	-5.71 (inactive)	-0.309
CC(C)(C)OC(=O)CC[C@]1(C(=O)O)COC(c2ccc(OCCCO)cc2)=N1	-0.283 (inactive)	0.126	2.54 (inactive)	-0.0827 (inactive)	0.091 (inactive)	0.0515 (inactive)	-0.426	0.0212 (inactive)	0.624 (inactive)	0.487
NC(=O)NCC#Cc1ccc2c(c1)[C@]1(C(=O)N2)[C@H](c2ccc(OCCO)cc2)N2[C@H](c3ccccc3)[C@H](c3ccccc3)OC(=O)[C@H]2[C@@H]1C(=O)N1CCN(c2ncccn2)CC1	0.811 (inactive)	0.538	3.03 (inactive)	1.1 (inactive)	0.454 (inactive)	0.516 (inactive)	0.0981	1.75 (inactive)	1.48 (inactive)	0.41
COc1ccc(C(=O)Nc2ccc(CN3C(=O)[C@]4(O[C@H](CCn5cc([C@H](O)c6ccccc6)nn5)[C@@H]([Si](C)(C)c5ccc(OC)cc5)[C@@H]4C)c4ccccc43)cc2)cc1	-0.372 (inactive)	0.193	3.29 (inactive)	1.02 (inactive)	0.741 (inactive)	1.26 (inactive)	0.319	0.753 (inactive)	0.206 (inactive)	2.27
CCCC=C(CCC)[C@@H](NS(=O)(=O)c1cccc2cccnc12)c1ccc(C(=O)OC)cc1	-1.2 (inactive)	0.968	-0.643 (inactive)	-0.299 (inactive)	-0.722 (inactive)	-1.19 (inactive)	0.393	0.0603 (inactive)	0.212 (inactive)	2
CC(C)C[C@@H]1NC(=O)[C@@H]2C[C@H](C(=O)NCc3ccc(F)cc3)[C@H](c3ccc(O)cc3)N2C1=O	0.227 (inactive)	-0.0559	1.46 (inactive)	0.328 (inactive)	-1.64 (inactive)	0.424 (inactive)	0.0668	0.468 (inactive)	-0.106 (inactive)	1.18
CO[C@H]1O[C@H](CO)[C@@H](OC(=O)Nc2ccc(C(F)(F)F)cc2)[C@H](OC(=O)Nc2ccccc2)[C@H]1OC(=O)Nc1ccccc1	-1.41 (inactive)	1.14	4.63 (inactive)	1.22 (inactive)	-2.03 (inactive)	0.887 (inactive)	0.121	-5.31 (inactive)	-1.39 (inactive)	-1.85
COc1cc2c(cc1OC)CN(C(=O)[C@@H]1[C@H]3C(=O)O[C@H](c4ccccc4)[C@H](c4ccccc4)N3[C@H](c3ccc(O)cc3)[C@@]13C(=O)Nc1ccc(C#CCNC(N)=O)cc13)CC2	0.108 (inactive)	0.231	1.1 (inactive)	0.218 (inactive)	-0.83 (inactive)	-0.0717 (inactive)	-0.419	0.842 (inactive)	0.157 (inactive)	0.432
COc1ccc(C(=O)Nc2ccc(CN3C(=O)[C@@]4(O[C@@H](CC(=O)N5Cc6ccccc6C[C@H]5CO)[C@H]([Si](C)(C)c5ccc(OC)cc5)[C@H]4C)c4ccccc43)cc2)cc1	0.0225 (inactive)	0.176	4.72 (inactive)	1.4 (inactive)	0.655 (inactive)	0.868 (inactive)	0.0933	0.105 (inactive)	0.417 (inactive)	-0.886
O=C(O)[C@@]1(Cc2ccccc2)COC(c2ccc(OCCCO)cc2)=N1	0.532 (inactive)	-0.0573	1.36 (inactive)	-0.166 (inactive)	0.619 (inactive)	0.295 (inactive)	-0.521	-0.0643 (inactive)	0.432 (inactive)	0.237
[N-]=[N+]=Nc1ccccc1[C@H]1OC(c2ccc(OCCCO)cc2)=N[C@@]1(Cc1ccccc1)C(=O)NCc1ccccc1	1.74 (inactive)	0.512	33.5 (active)	26.9 (active)	1.22 (inactive)	2.33 (inactive)	2.03	-2.35 (inactive)	-0.275 (inactive)	-1.3
COc1ccc([Si](C)(C)[C@H]2[C@H](CCn3cc(CCO)nn3)O[C@@]3(C(=O)N(Cc4cccc(N5C(=O)c6cccc7cccc5c67)c4)c4ccccc43)[C@@H]2C)cc1	0.652 (inactive)	0.466	5.3 (inactive)	2.43 (inactive)	1.32 (inactive)	1.36 (inactive)	0.615	0.782 (inactive)	1.74 (inactive)	2.97
